# Test results reported in PubChem BioAssay AID504883 (The Scripps Research Institute Molecular Screening Center, 2011).
# A number with no mark means an inactive call.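 How the source made its calls: active means EC50 at or below 10 µM; inactive means EC50 above 10 µM.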
# Test: fluorescence polarization artefacts without PKA proteins – biochemical, 1536-well HTS, artefact control for PKA-R1A complex activator project, dose response (AID 504883)
# Details: Cy5-IP20 peptide alone, fluorescence polarization artifact counterscreen
row,SMILES,EC50 [µM]
1,CCCC(=O)Nc1ncnc2c1ncn2[C@@H]1O[C@@H]2OP(=O)(O)OC[C@H]2[C@H]1OC(=O)CCC,> 114
2,CCCC(=O)Nc1ncnc2c1ncn2[C@@H]1O[C@@H]2COP(=O)(O)O[C@H]2[C@H]1OC(=O)CCC,> 114
3,CCOP1(=O)OCC2OC(n3cnc4c(N)ncnc43)C(O)C2O1 (stereo unspecified),> 114
4,Nc1ncnc2c1nc(Br)n2[C@@H]1O[C@@H]2COP(=O)(O)O[C@H]2[C@H]1O,> 114
5,Nc1nc2c(nc(Br)n2[C@@H]2O[C@@H]3COP(=O)(O)O[C@H]3[C@H]2O)c(=O)[nH]1,> 114
6,Nc1ncnc2c1nc(Sc1ccc(Cl)cc1)n2[C@@H]1O[C@@H]2COP(=O)(O)O[C@H]2[C@H]1O,> 114
